Test systems include NCI-H23 lung; NCI-H226 lung; NCI-H322M lung; HOP-62 NSCLC; NCI-H460 lung; HOP-92 NSCLC; NCI-H522 lung; A549/ATCC NSCLC; 786-0 renal; COLO 205 colon; DU-145 prostate; K-562 leukemia; MALME-3M melanoma; MDA-MB-231 breast; SF-268 CNS; SF-295 CNS; SF-539 CNS; UACC-257 melanoma; RXF 393 renal.
Common to all, as to assay: NCI-60 one-dose screen, 48 h (100 = growth as untreated, 0 = no growth, -100 = all killed)
Holding throughout (details): 10 µM unless noted

The panel holds about 83,000 compounds, 20% with a hit somewhere; the sample as a whole holds those more often.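 Results are percent growth after 48 hours of single-concentration exposure. 100 means growth as in untreated cells, lower positive values show inhibition; negative values down to -100 show cell death.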 Unmarked numbers belong to inactive results. Calls of active or inactive are those of the source. The calls were made as follows: active = growth percent below 10; inactive = the rest.

Consider `CCCCN(Cc1ccc(C(=O)NO)cc1)C(=O)Nc1ccc(OCCCCCCCCCn2cc(CCCCC(=O)N[C@H](C(=O)N3C[C@H](O)C[C@H]3C(=O)NCc3ccc(-c4scnc4C)cc3)C(C)(C)C)nn2)cc1`, for which the growth is 33.4% with NCI-H23 lung; 46.1% with NCI-H226 lung; 63.7% in the test on NCI-H322M lung; 39.7% in the test on HOP-62 NSCLC; 11.6% in the test on NCI-H460 lung; -11.4% (active) with HOP-92 NSCLC. In addition, the growth was 19.5% with NCI-H522 lung; 86.8% in the test on A549/ATCC NSCLC; 69.8% with 786-0 renal; 36.9% with COLO 205 colon; 50.8% in the test with DU-145 prostate; 16.2% in the test with K-562 leukemia. Moreover, the growth was 23.8% with MALME-3M melanoma; 59.6% in the test on MDA-MB-231 breast; 36.2% with SF-268 CNS; 92% with SF-295 CNS; 32% in the test on SF-539 CNS; 60% in the test with UACC-257 melanoma.
With `O[C@H]1CO[C@H]2[C@@H]1OC[C@@H]2Oc1ccc(Nc2nc(Nc3ccc(F)c(Cl)c3)ncc2F)cc1Cl`, the growth in the test with NCI-H23 lung is 101%; with NCI-H226 lung it was 96.9%; in the test on NCI-H322M lung it was 101%; with HOP-62 NSCLC, 118%; in the test on NCI-H460 lung, 106%; in the test with HOP-92 NSCLC, 101%. Further, the growth with NCI-H522 lung was 98.4%; with A549/ATCC NSCLC, 102%; in the test on 786-0 renal it was 97.7%; with COLO 205 colon it was 116%; with DU-145 prostate, 117%; in the test with K-562 leukemia, 115%. The growth was 100% with MALME-3M melanoma; 95.4% in the test on MDA-MB-231 breast; 103% in the test with SF-268 CNS; 92.1% in the test with SF-295 CNS; 95% with SF-539 CNS; 106% in the test with UACC-257 melanoma.
For the compound `CC(C)c1ccc(NC(=O)Cc2ccc(Nc3ncnc4cc(-c5cnn(CCN(C)C)c5)ccc34)cc2)cc1`, the growth is -61.7% [30 µM] (active) with NCI-H23 lung; 50.6% [30 µM] in the test on NCI-H226 lung; -99.7% [30 µM] (active) with NCI-H322M lung; -0.67% [30 µM] (active) in the test with HOP-62 NSCLC; -90.5% [30 µM] (active) with NCI-H460 lung; -45.3% [30 µM] (active) in the test with HOP-92 NSCLC. In addition, the growth in the test on NCI-H522 lung was -45.3% [30 µM] (active); with A549/ATCC NSCLC it was -35.7% [30 µM] (active); with 786-0 renal it was -59.1% [30 µM] (active); in the test on COLO 205 colon, -46.7% [30 µM] (active); in the test on DU-145 prostate, -97.5% [30 µM] (active); in the test on K-562 leukemia, -34.9% [30 µM] (active). Moreover, the growth was -88.7% [30 µM] (active) in the test with MALME-3M melanoma; -77.8% [30 µM] (active) with MDA-MB-231 breast; -62.3% [30 µM] (active) in the test with SF-268 CNS; -61.9% [30 µM] (active) with SF-295 CNS; -88.8% [30 µM] (active) in the test on SF-539 CNS; 54.7% [30 µM] in the test on UACC-257 melanoma.
As for `C=C1C(=O)O[C@H]2[C@H]1CC/C(COC(=O)/C=C\C(=O)NCc1ccc(Cn3c(=O)sn(-c4ccc(OC)cc4)c3=O)cc1)=C\CC[C@@]1(C)O[C@@H]21`, the growth was -69.9% (active) in the test on NCI-H23 lung; -65.9% (active) in the test with NCI-H226 lung; 32.4% with NCI-H322M lung; -20.4% (active) in the test on HOP-62 NSCLC; -65.5% (active) in the test on NCI-H460 lung; -65% (active) in the test with HOP-92 NSCLC. Besides, the growth in the test with NCI-H522 lung was -45.2% (active); in the test on A549/ATCC NSCLC, 12.6%; in the test on 786-0 renal, -57.9% (active); in the test with COLO 205 colon it was -45.9% (active); with DU-145 prostate, -84% (active); with K-562 leukemia, 0.146% (active). The growth in the test with MALME-3M melanoma was -92% (active); in the test with MDA-MB-231 breast it was -89.6% (active); with SF-268 CNS, -78.3% (active); in the test with SF-295 CNS, 55%; in the test on SF-539 CNS, -99.3% (active); in the test on UACC-257 melanoma it was -62.2% (active).
Turning to `Nc1c(C(=O)Nc2ccccc2)sc2nc3c(cc12)CCCCCC3`, the growth in the test with NCI-H23 lung was 22.5%; in the test on NCI-H226 lung, 27%; in the test with NCI-H322M lung it was 29.2%; with HOP-62 NSCLC, 15.5%; with NCI-H460 lung, 4.61% (active); in the test with HOP-92 NSCLC, 76.5%. The growth was -11.6% (active) in the test with NCI-H522 lung; 15% in the test on A549/ATCC NSCLC; 10.4% in the test with 786-0 renal; -17% (active) in the test on COLO 205 colon; 18.6% in the test on DU-145 prostate; 7.92% (active) in the test with K-562 leukemia. In addition, the growth in the test with MALME-3M melanoma was 31.3%; with RXF 393 renal it was -38.7% (active); with SF-268 CNS it was 36.6%; in the test on SF-295 CNS, -0.47% (active); in the test with SF-539 CNS it was -41.8% (active); in the test on UACC-257 melanoma, 44.9%.
With `Cc1nc(Nc2ccc(NC(=S)Nc3ccccc3)cc2)nc2nc(Nc3ccc(S(=O)(=O)O)cc3)[nH]c(=O)c12`, the growth with NCI-H23 lung was 95.8%; with NCI-H226 lung, 123%; in the test with NCI-H322M lung, 122%; in the test with HOP-62 NSCLC, 105%; in the test with NCI-H460 lung, 108%; with HOP-92 NSCLC, 75.7%. Moreover, the growth was 86.9% in the test on NCI-H522 lung; 111% in the test on A549/ATCC NSCLC; 103% in the test with 786-0 renal; 113% in the test on COLO 205 colon; 145% in the test with DU-145 prostate; 71% with K-562 leukemia. The growth in the test with MALME-3M melanoma is 104%; in the test on MDA-MB-231 breast it was 94.4%; in the test on SF-268 CNS, 106%; with SF-295 CNS it was 113%; with SF-539 CNS, 132%; in the test with UACC-257 melanoma, 136%.
For `Cc1nc(Nc2ccc(NC(=S)Nc3ccccc3)cc2)nc2nc(SCc3ccccc3)[nH]c(=O)c12`, the growth in the test on NCI-H23 lung is 101%; in the test on NCI-H226 lung, 82.6%; with NCI-H322M lung it was 173%; with HOP-62 NSCLC, 95.2%; in the test on NCI-H460 lung it was 107%; in the test with HOP-92 NSCLC, 82.4%. For the same compound, the growth with NCI-H522 lung was 40.5%; in the test with A549/ATCC NSCLC it was 57.9%; in the test with 786-0 renal it was 99.1%; with COLO 205 colon, 126%; with DU-145 prostate, 104%; in the test with K-562 leukemia it was 72.1%. The growth with MDA-MB-231 breast is 76.9%; in the test on RXF 393 renal, -24% (active); in the test on SF-268 CNS, 98.4%; in the test on SF-295 CNS, 169%; in the test on SF-539 CNS it was 63.3%; in the test on UACC-257 melanoma, 74.8%.
Turning to `COc1ccc(/C=C2\COc3ccc(O)c(O)c3C2=O)c(OC)c1`, the growth is 78.8% in the test with NCI-H23 lung; 92.4% in the test on NCI-H226 lung; 73.7% in the test with NCI-H322M lung; 72.9% with HOP-62 NSCLC; 72.4% with NCI-H460 lung; 91.5% with HOP-92 NSCLC. In addition, the growth with NCI-H522 lung was -17% (active); in the test on A549/ATCC NSCLC, 62.9%; in the test with 786-0 renal, 61.1%; in the test with COLO 205 colon, 107%; in the test with DU-145 prostate, 67.2%; in the test with K-562 leukemia, 14%. In addition, the growth was 32.9% in the test on MALME-3M melanoma; 56.6% in the test with MDA-MB-231 breast; 54.8% in the test on SF-268 CNS; 95.6% in the test on SF-295 CNS; 49.5% with SF-539 CNS; 54.4% in the test with UACC-257 melanoma.

The record behind these values is PubChem BioAssay (NCI).
